Records with an inconclusive call do not appear. Where a call stands in place of a potency, no number is given. Calls of active or inactive are those of the source. Calls follow the shape of the dose curve; as a rule, active = well fitted cell-killing curve with a large enough effect; inconclusive = small, poorly fitted or top-dose-only effect; inactive = flat fitted curve, though single readings scatter.
Potency is read from the fitted curve at half-maximal effect.

A short description of the assay: Quantitative highthroughput screen to assess conditional lethalithy of P12 Ichikawa cells grown in RPMI1640 with dialyzed fetal bovine serum (RPMI+ds) (AID 1963880). Also: nearly all actives have a fitted effect of over 35% in size. Conditions: ATP luminescence, 48 h; Potency: P12-Ichikawa viability; series mostly up to 45.8 µM. An excerpt: Assay Provider: Jason Cantor Ph.D.
Department of Biochemistry
University of Wisconsin-Madison, Madison, WI, USA
Chemical screening studies have identified drug sensitivities across hundreds of cancer cell lines but most putative therapeutics fail to translate. Discovery and development of drug candidates in models that more accurately reflect nutrient levels in human blood is a major challenge. Here we performed high-throughput screens in conventional versus Human Plasma-Like Medium (HPLM) to identify compounds that were "missed" when screening using the artificial culture condition. Sets of conditional anticancer compounds spanned phases of clinical development and included non-oncology drugs were assessed. […] We also traced conditional phenotypes for several chemotherapeutics to availability of HPLM-specific metabolites and confirmed others for compounds whose reported targets are encoded by nonessential genes. Our findings establish generalizable strategies for exploiting conditional lethality in HPLM to reveal therapeutic candidates and mechanisms of action in cancer cells.
Described herein are the results of each viability screens against three cell lines: NOMO1 (an acute myeloid leukemia cell line); P12-Ichikawa (a T-cell acute lymphoblastic leukemia); and SEM (a B-cell ALL). Each assay was screened using 3 different cell culture media: homemade human plasma-Like medium with 10% dialyzed fetal bovine serum (HPLM+ds); RPMI1640 with 10% untreated FBS and 5mM glucose (RPMI+s); and RPMI1640 with 10% dialyzed fetal bovine serum and 5 mM glucose (RPMI+ds).
PROTOCOL TABLE (as described by Inglese J, Shamu CE and Guy RK. 2007)
SEQUENCE No. (e.g., 1, 2, 3, etc.); […] (e.g., Cells, Incubation, Reagent, etc.); VALUE and DESCRIPTION.
1; Cells; 5 uL; white, solid bottom 1536-well Greiner assay plate.
2; Compounds; 23 nL; Kalypsis pin tool (Wako USA) equipped with a 1536-well pin head to transfer to the assay plates.
3; Incubation; 48 hours; 37C incubation.
4; Reagent; 3 uL; CellTiter Glo (Promega).
5; Incubation; 5 min, room temperature
6; Detection; Luminescence, Viewlux PerkinElmer.
NOTES (numbers refer to Sequence numbers above)
1. Briefly, 5 ul of cell reagent was dispensed using a Multidrop Combi Dispenser. The NOMO1 and SEM cells were plated at 500 cells/well and the P12-Ichikawa line at 1000 cells/well.
2. After seeding the cells, 23 nL of MIPE 4.1 library compounds (in DMSO) were added to each plate using a Kalypsys 1536 Pintool dispenser. Bortezomib at final concentration of […] and DMSO were added to each plate as positive and negative controls respectively. For each screen, MIPE 4.1 compounds were added over an eleven-point concentration range […] in 3-fold dilutions.
3. Each plate was covered with a stainless steel gasketed lid to prevent evaporation and incubated for 48 hour at 37C, 95% relative humidity, and 5% CO2.
4-5. Three microliter CellTilter-GloTM luminescent substrate mix (Promega) reagent was added to the assay plate and incubated at room temperature for 5 min.
6. The luminescence signal was measured using a ViewLux (PerkinElmer) multiplate reader with a 2 second exposure time per plate. Data for each compound were normalized as percent viability such that measurements for DMSO and the empty well controls in each plate were defined as 100% and 0%, respectively.
For `COC(=O)[C@@H](N)CCCN=C(N)N[N+](=O)[O-]`, the Potency result is “inactive”. As for `C#C[C@]1(O)C=C[C@@H]2[C@@H]3CCC4=CC(=O)CC[C@@H]4[C@H]3CC[C@@]21CC`, the Potency result was “inactive”.

Consider `C=C[C@@H]1CN2CCC1C[C@@H]2[C@@H](O)c1ccnc2ccccc12` (stereo not given in full), for which the Potency entry was “inactive”.

As to `NC1=NC(=O)N2CC12` (stereo not given), the Potency is 6620 nM (active). As for `CC(C)(O)C=CC(=O)[C@](C)(O)[C@H]1[C@H](O)C[C@]2(C)[C@@H]3CC=C4[C@@H](C=C(O)C(=O)C4(C)C)[C@]3(C)C(=O)C[C@@]12C`, the Potency is 166 nM (active). For the molecule `CC(C)(C)c1cc(C=C(C#N)C#N)cc(Br)c1O`, the Potency result was “inactive”. Next, `O=[N+]([O-])c1ncc[nH]1`: “inactive”. Consider `CCOP(=O)(OCC)C(C)NC(=O)N(CCCl)N=O` (stereo not given), for which the Potency entry is “inactive”. Next, `CC(=O)O[C@@]12CO[C@H]1C[C@H](O)[C@@]1(C)C(=O)[C@H](O)C3=C(C)[C@@H](O)C[C@@](O)([C@@H](OC(=O)c4ccccc4)[C@@H]21)C3(C)C`: 11800 nM (active).

Regarding `Cc1ccccc1-n1c(Cn2ncc3c(N)ncnc32)nc2cccc(C)c2c1=O`, the Potency is 3320 nM (active). In the case of `COc1ccc2c(c1OC)CN1CCc3cc4c(cc3C1C2)OCO4` (stereo not given), the Potency is 1660 nM (active). In the case of `COC1(CS(=O)c2ccccc2)CCN(CCc2c[nH]c3ccc(F)cc23)CC1` (stereo not given), the Potency result is “inactive”.

Consider `C[C@]12COC(=O)C[C@@H]1CC[C@@H]1[C@H]2CC[C@@]2(C)[C@H]1CC[C@]2(C)O`, for which the Potency result is “inactive”.

As for `CC(C)[C@H]1C(=O)N[C@H](CO)Cc2c[nH]c3cccc(c23)N1C`, the Potency was 418 nM (active). For `C[C@@H]1[C@H](O)[C@@H](C)C=CC=CCCC=CC=CC=CC=C[C@H](O[C@H]2O[C@@H](C)[C@H](O)[C@@H](N)[C@@H]2O)CC2O[C@](O)(C[C@@H](O)[C@H](O)CC[C@@H](O)C[C@@H](O)C[C@@H](O)CC(=O)O[C@H]1C)C[C@H](O)[C@H]2C(=O)O`, the Potency entry was “inactive”.

On to `COc1ccc(C(CN(C)C)C2(O)CCCCC2)cc1` (stereo not given), for which the Potency entry is “inactive”.

With `C[C@@H]1O[C@@H](O[C@@H]2C=C3CC[C@@H]4[C@@H](CC[C@]5(C)[C@H](c6ccc(=O)oc6)CC[C@@]45O)[C@@]3(C)CC2)[C@H](O)[C@H](O)[C@H]1O`, the Potency is 23.5 nM (active).

On to `C[C@]12CC[C@@H]3c4ccc(OC(=O)N(CCCl)CCCl)cc4CC[C@H]3[C@@H]1CC[C@@H]2OP(=O)(O)O`, for which the Potency entry is “inactive”. Regarding `COC1=C[C@@H]2[C@@H]3Cc4ccc(OC)c(O)c4[C@]2(CCN3C)CC1=O`, the Potency result was “inactive”. On to `CCCC[N+]1(C)[C@H]2CC(OC(=O)[C@H](CO)c3ccccc3)C[C@H]1[C@H]1O[C@H]12` (stereo not given in full), for which the Potency result is “inactive”. Regarding `C[C@@H]1CC[C@@]2(OC1)O[C@H]1C[C@H]3[C@@H]4CC=C5C[C@@H](O[C@@H]6O[C@H](CO)[C@@H](O[C@@H]7O[C@@H](C)[C@H](O)[C@@H](O)[C@@H]7O)[C@H](O)[C@@H]6O[C@@H]6O[C@@H](C)[C@H](O)[C@@H](O)[C@@H]6O)CC[C@]5(C)[C@@H]4CC[C@]3(C)[C@@H]1[C@H]2C`, the Potency was 23500 nM (active). As for `COc1cccc2c1[C@]13CCN(CC4CC4)[C@H](C2)[C@]1(OC)CCC(=O)C3`, the Potency result is “inactive”. As for `CC(C)C[C@H](CN)CC(=O)O`, the Potency entry is “inactive”. For the molecule `O=S(=O)(F)Cc1ccccc1`, the Potency result is “inactive”. `CC(O)=C(C#N)C(=O)Nc1cc(Br)ccc1Br`: the Potency result is “inactive”. Next, `CNCC(O)c1ccc(O)cc1` (stereo not given): “inactive”; `CCN(CC)C(=O)c1ccc(C2=CC3(CCNCC3)Oc3cccc(O)c32)cc1`: “inactive”; `Oc1ccc2c3c1O[C@H]1c4[nH]c5c(c4C[C@@]4(O)[C@@H](C2)N(CC2CC2)CC[C@]314)C[C@@]1(O)[C@H]2Cc3ccc(O)c4c3[C@@]1(CCN2CC1CC1)[C@H]5O4`: “inactive”.

With `CC(C)c1cccc(C(C)C)c1O`, the Potency result was “inactive”. For the molecule `C=C(C)[C@H]1Cc2c(ccc3c2O[C@@H]2COc4cc(OC)c(OC)cc4[C@@H]2C3=O)O1`, the Potency was 4690 nM (active).

In the case of `CC(NC(C)(C)C)C(=O)c1cccc(Cl)c1` (stereo not given), the Potency entry was “inactive”. Next, `CSCC[C@@H](NC(=O)[C@@H](Cc1ccccc1)NC(=O)CNC(=O)CNC(=O)[C@@H](N)Cc1ccc(O)cc1)C(=O)O`: “inactive”.

For the molecule `COC[C@H]1OC(=O)c2coc3c2[C@@]1(C)C1=C(C3=O)C2CCC(=O)[C@@]2(C)C[C@H]1OC(C)=O` (stereo not given in full), the Potency result was “inactive”. Consider `Cc1[nH]nc2ccc(-c3cncc(OC[C@@H](N)Cc4c[nH]c5ccccc45)c3)cc12`, for which the Potency is 1050 nM (active). The result for `Cc1cccc(C)c1NC(=O)CN1CCCC1=O` reads “inactive”; that for `CCc1c(C(=O)C(N)=O)c2c(OCC(=O)O)cccc2n1Cc1ccccc1`, “inactive”; that for `CN1C(=O)COc2c(C(=O)NC3CN4CCC3CC4)cc(Cl)cc21` (stereo not given), “inactive”. With `CC1(N2CCC(n3c([C@@H]4CCCNC4)nc4ccccc43)CC2)CCCCCCC1`, the Potency was 13200 nM (active).

For `CN(C)[C@@H]1C(=O)C(C(N)=O)=C(O)[C@@]2(O)C(=O)C3=C(O)c4c(O)cccc4[C@@](C)(O)[C@H]3C[C@@H]12`, the Potency result is “inactive”.

`Cc1sc2c(c1C)C(c1ccc(Cl)cc1)=N[C@@H](CC(=O)OC(C)(C)C)c1nnc(C)n1-2`: the Potency was 2640 nM (active).
